Assay outcomes: PubChem BioAssay, several laboratories
ROCK2 blocker: ROCK2 (human) kinase inhibition. AID 604. purified ROCK2, Kinase-Glo ATP depletion luminescence. inhibition, % at 6 µM. O75116. 60,000 compounds, 0.35% hits;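 active = inhibition above the screen-wide mean inhibition plus 3 SD, cut at about 18% in these data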;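 also: plate controls were DMSO wells for no effect and Y-27632 control wells after no-enzyme background subtraction for full effect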
JNK3 inh: inhibitors of human JNK3 kinase | inhibition, % at 8 µM | P53779 | purified JNK3 kinase activity, HTS | 60,000 compounds, 0.61% hits; in the data active = inhibition above about 17%;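 also: 0% = DMSO and 100% = reference inhibitor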
DAT uptake mod: human DAT dopamine uptake with cocaine, either direction | Q01959 | LLC-PK1 hDAT cells, [14C]-dopamine uptake with cocaine IC80; actives deviate in either direction | B-score at 10 µM | 110,000 compounds, 1.3% hits;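 active = Z score or B-score, a plate-position-corrected score, falls beyond the plate's 99.7% confidence bounds, in either direction; inactive = both scores lie inside the 99.7% bounds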;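 also: scored against the spread of the other compound wells on the same plate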
Target sequence (Q01959 whole entry, looked up): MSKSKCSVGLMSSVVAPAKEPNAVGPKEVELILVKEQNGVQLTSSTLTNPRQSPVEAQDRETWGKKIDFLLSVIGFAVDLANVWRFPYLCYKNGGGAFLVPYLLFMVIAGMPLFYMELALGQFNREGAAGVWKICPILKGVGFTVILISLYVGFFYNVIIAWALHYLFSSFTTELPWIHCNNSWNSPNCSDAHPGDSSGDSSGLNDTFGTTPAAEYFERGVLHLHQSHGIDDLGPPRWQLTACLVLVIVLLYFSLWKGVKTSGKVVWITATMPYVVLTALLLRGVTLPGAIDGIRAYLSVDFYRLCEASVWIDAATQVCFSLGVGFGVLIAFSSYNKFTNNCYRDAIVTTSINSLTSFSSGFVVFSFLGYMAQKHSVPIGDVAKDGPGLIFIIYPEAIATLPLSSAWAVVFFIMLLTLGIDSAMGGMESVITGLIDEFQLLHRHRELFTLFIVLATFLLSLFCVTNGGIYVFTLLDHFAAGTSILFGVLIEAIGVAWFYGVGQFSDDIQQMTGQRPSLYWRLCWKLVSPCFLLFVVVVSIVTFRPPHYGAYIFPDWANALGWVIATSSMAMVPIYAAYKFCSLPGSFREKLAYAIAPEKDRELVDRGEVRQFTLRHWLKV
D1 allo mod: allosteric modulators of human D1 dopamine receptor | P21728 | HEK293 D1, CRE-luciferase, dopamine EC30 potentiation; actives deviate in either direction | B-score at 10 µM | 58,000 compounds, 5.9% hits | AID 641;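 active = luminescence count or its row- and column-corrected plate score outside the 99.7% band of the plate's sample wells, on either side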
PKA inh: inhibitors of human protein kinase A. P17612. PKA Kemptide phosphorylation, Kinase-Glo ATP luminescence. inhibition, % at 6 µM. 65,000 compounds, 0.1% hits. AID 524;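 active = inhibition above the screen-wide mean inhibition plus 3 SD, cut at about 21% in these data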
Numbers without * were called inactive; · = not tested or not shown. The full list was thinned out, with hits kept by preference.

SMILES	ROCK2 blocker	JNK3 inh	DAT uptake mod	D1 allo mod	PKA inh
Cc1ccc(N=C2NC(=O)CS2)cc1	·	·	-0.00498	·	·
C[N+]1([O-])[C@@H]2Cc3cc4c(cc3[C@@H]1Cc1cc3c(cc12)OCO3)OCO4 (some centres not stated)	·	·	-0.812	·	·
COc1ccc2c(c1)nc(SCC(=O)c1cccs1)n2C	·	·	-0.968	·	·
CCN1CCc2nc(NC(=O)Cc3ccc4c(c3)OCCO4)sc2C1	·	·	0.0119	0.054	-4.3
O=C(c1ccco1)N1CCN(C(=O)c2ccc(COc3ccc4c(c3)CCC4)o2)CC1	·	·	3.66*	·	·
Nc1nc2ccc(Oc3ccccc3)cc2s1	-0.7	-3.1	-0.844	-4.54*	-7.9
Cn1c(=O)c2c(SCC(=O)N3CCC(Cc4ccccc4)CC3)nc(C3CC3)nc2n(C)c1=O	2.3	2.8	·	-5.67*	2.7
CCn1c2ccccc2c2nnc(SCN3C(=O)c4ccccc4C3=O)nc21	7.6	6.8	·	9.45*	11.7
CC(C)(C)CN1C(N)=NC[C@@H]1Cc1ccc(O)cc1	·	·	-3.81*	·	·
COc1ccc(-c2nnn(CC(=O)N(CC(=O)NC3CCCC3)c3cccc(C)c3)n2)cc1OC	6.8	-1.8	2.8*	0.562	12.8
COc1ccc(-c2c3c([nH]c(=S)c2C#N)CCC3)cc1	1.3	46.0*	0.749	·	1.1
N#Cc1ccccc1Cn1c(=O)n(CCC(=O)NCc2ccco2)c(=O)c2ccccc21	3.3	2.0	·	0.504	1.8
CC(=O)c1ccccc1OCCCN1CCCCC1	-3.8	-1.7	0.246	-4.44*	5.6
Cc1cc(C)n2nc(C(=O)OCC(=O)Nc3ccc4c(c3)OCO4)nc2n1	7.5	1.7	0.617	-4.87*	10.9
COC(=O)c1cc2c(C)c(C)c3ccccn3c-2c1C(=O)OC	·	·	-9.15*	·	·
Cc1[nH]ccc(=O)c1OC1OC(CO)C(O)C(O)C1O (configuration not stated)	·	·	0.983	·	·
CCOC(=O)Cn1c(C)cc(=O)c2ccccc21	·	·	-1.08	·	·
CCSc1ccccc1C(=O)NCc1ccc(S(N)(=O)=O)cc1	3.4	8.6	-0.186	-3.03*	-1.0
Fc1ccc2c(c1)C(c1ccncc1)=NNC(c1cccnc1)=N2	·	·	0.763	·	·
Cc1ccc(SCc2nc(-c3ccncc3)no2)cc1	24.3*	0.7	0.866	·	20.9*
CC(Nc1nc(-c2ccc(F)cc2)cs1)c1nc2cc(Cl)c(Cl)cc2n1CCCO (configuration not stated)	·	·	-0.418	·	·
CCCn1c(=O)c2ccccc2n2c(SCC(=O)c3cc(C)n(CCOC)c3C)nnc12	1.4	4.3	·	2.24*	1.4
Cc1cccc(-c2noc(CN(C(=O)c3ccc(Br)o3)C(C)C)n2)c1	-4.9	-1.0	1.81*	-0.983	-2.9
Nc1nnc(SCC(=O)NCCOc2ccccc2)s1	·	·	-0.504	·	·
Cc1onc(-c2c(F)cccc2Cl)c1C(=O)N1CCc2ccccc2C1	2.0	-4.2	0.295	-3.54*	7.6
SMILES	ROCK2 blocker	JNK3 inh	DAT uptake mod	D1 allo mod	PKA inh
CCOC(=O)COC(=O)c1ccc(O)cc1	·	·	-1.75	0.00197	4.5
COc1ccc(NC(=O)CCCCn2c(=O)[nH]c3ccccc3c2=O)cc1	-4.0	20.8*	-7.72*	0.401	-5.4
Cc1ccc(S(=O)(=O)NCC(=O)OC(C)C(=O)Nc2ncc(Cl)cc2Cl)cc1 (configuration not stated)	·	·	-0.401	·	·
O=c1[nH]c(=S)c2c(n1-c1ccccc1)CCC2	-0.9	17.6*	0.2	0.286	-2.3
Fc1ccccc1Cn1nnc2c(-n3ccnc3)ncnc21	27.2*	6.2	0.0454	4.5	24.1*
COc1ccc(C(CC(=O)N2CCCC2)c2c(OC)cc(OC)c3c(-c4ccccc4)cc(=O)oc23)cc1 (configuration not stated)	·	·	1.14	·	·
Cc1ccc(CNc2ccc3c(c2)OCO3)cc1	-8.2	3.6	0.0661	-4.97*	2.3
O=C1C=C(c2cc3ccccc3s2)CCC1	·	·	-0.0199	·	·
COc1ccc(C(=O)OCCN2C(=O)c3ccccc3C2=O)cc1OC	·	·	·	5.69*	·
CCC/C=C(\CCC)C(NC(=O)CCc1ccccc1)c1ccc(C(F)(F)F)cc1 (configuration not stated)	·	·	-1.02	·	·
Cn1nc(CC(=O)NCCN2C(=O)CSC2=O)c2ccccc2c1=O	4.7	-1.4	-0.796	0.828	5.3
CCn1cc(C(=O)N2CCN(c3ccccn3)CC2)c2cc(OC)c(OC)cc2c1=O	·	·	-8.71*	0.391	6.5
CCOc1ccc(OCC)c(NC(=O)Nc2ccc3c(c2)N(C)C(=O)CS3)c1	·	·	1.89*	·	·
CN1/C(=C/C(=O)c2cccs2)Sc2ccccc21	·	·	0.123	·	·
CN1CCC(=C2c3ccccc3CC(=O)c3sccc32)CC1	-8.5	3.4	0.0721	-6.79*	-11.0
CC(C)CC(C(=O)Nc1oc(-c2ccco2)c(-c2ccco2)c1C#N)N1C(=O)c2ccccc2C1=O (configuration not stated)	4.1	-4.4	-0.314	·	8.3
CCCn1c(=O)c2ccccc2n2c(SCC(=O)c3ccc(CC)cc3)nnc12	·	·	0.503	·	·
Cc1nc(NCCc2ccc(S(N)(=O)=O)cc2)c2c3c(sc2n1)CCC3	·	·	0.724	·	·
COCCNc1nc(-c2cc(C(=O)Nc3ccccc3)on2)cc(C(C)C)n1	·	·	1.41	·	·
CN(C)S(=O)(=O)N1CCN(C(=O)c2cccc(Br)c2)CC1	·	·	-1.1	·	·
Cc1sc2nc(SCC(=O)c3cc(C)n(CC4CCCO4)c3C)n(C(C)C)c(=O)c2c1C (configuration not stated)	2.7	-1.8	2.03	-2.27*	0.7
Cc1ccc(-n2ncc3c(N4CCN(c5ccccc5)CC4)ncnc32)c(C)c1	-9.0	-5.9	0.0664	-3.97*	2.1
Cc1cccc(NC(=O)c2ccc(C3SCC(=O)N3CCc3ccccc3)cc2)c1C (configuration not stated)	·	·	2.66*	·	·
COc1ccc(-c2nnn(CC(=O)N(Cc3ccccc3Cl)C(C(=O)NCC3CCCO3)c3ccco3)n2)cc1OC (configuration not stated)	·	·	1.01	·	·
O=C(Cc1ccccc1)NCC1COc2ccccc2O1 (configuration not stated)	·	·	-0.000306	·	·
COc1cccc(C=Nc2ccc3c(c2)OCCO3)c1O	6.3	4.6	·	-0.358	8.6
Cc1cc(C)n2nc(C(=O)OCC(=O)Nc3ccc4c(c3)OC(F)(F)O4)nc2n1	·	·	-0.401	·	·
CN1C(=O)CSc2ccc(NC(=O)NCc3ccco3)cc21	·	·	-0.0514	-0.0273	1.6
O=C(Nc1nc2ccccc2[nH]1)C1CCCO1 (configuration not stated)	2.3	-0.1	-0.981	-0.0139	3.3
